Measured values from the supplement of paper PMC12067093, “Discovery and optimisation of a covalent ligand for TRIM25 and its application to targeted protein ubiquitination” (Chemical Science, 2025).
Of roughly 21,000 targets only a part is listed; those with the largest changes were picked by preference.

compound: Cc1cc(ccc1-c1ccccc1)C(=O)N1CCCN(CC1)C(=O)CCl [compound 10]; assay: probe-labelled cysteine peptide fold change vs DMSO (competition) (log2 fold change); higher = less target engagement (more negative = stronger competition); conditions: 10 µM; THP-1; incubation time: 4 h
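Also: competitive profiling in live THP-1 cells: cysteine peptides tagged with an iodoacetamide desthiobiotin (IA-DTB) probe, intensity after compound treatment relative to DMSO-treated cells.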

Chain of UniProt O75717 (O75717 whole entry, looked up): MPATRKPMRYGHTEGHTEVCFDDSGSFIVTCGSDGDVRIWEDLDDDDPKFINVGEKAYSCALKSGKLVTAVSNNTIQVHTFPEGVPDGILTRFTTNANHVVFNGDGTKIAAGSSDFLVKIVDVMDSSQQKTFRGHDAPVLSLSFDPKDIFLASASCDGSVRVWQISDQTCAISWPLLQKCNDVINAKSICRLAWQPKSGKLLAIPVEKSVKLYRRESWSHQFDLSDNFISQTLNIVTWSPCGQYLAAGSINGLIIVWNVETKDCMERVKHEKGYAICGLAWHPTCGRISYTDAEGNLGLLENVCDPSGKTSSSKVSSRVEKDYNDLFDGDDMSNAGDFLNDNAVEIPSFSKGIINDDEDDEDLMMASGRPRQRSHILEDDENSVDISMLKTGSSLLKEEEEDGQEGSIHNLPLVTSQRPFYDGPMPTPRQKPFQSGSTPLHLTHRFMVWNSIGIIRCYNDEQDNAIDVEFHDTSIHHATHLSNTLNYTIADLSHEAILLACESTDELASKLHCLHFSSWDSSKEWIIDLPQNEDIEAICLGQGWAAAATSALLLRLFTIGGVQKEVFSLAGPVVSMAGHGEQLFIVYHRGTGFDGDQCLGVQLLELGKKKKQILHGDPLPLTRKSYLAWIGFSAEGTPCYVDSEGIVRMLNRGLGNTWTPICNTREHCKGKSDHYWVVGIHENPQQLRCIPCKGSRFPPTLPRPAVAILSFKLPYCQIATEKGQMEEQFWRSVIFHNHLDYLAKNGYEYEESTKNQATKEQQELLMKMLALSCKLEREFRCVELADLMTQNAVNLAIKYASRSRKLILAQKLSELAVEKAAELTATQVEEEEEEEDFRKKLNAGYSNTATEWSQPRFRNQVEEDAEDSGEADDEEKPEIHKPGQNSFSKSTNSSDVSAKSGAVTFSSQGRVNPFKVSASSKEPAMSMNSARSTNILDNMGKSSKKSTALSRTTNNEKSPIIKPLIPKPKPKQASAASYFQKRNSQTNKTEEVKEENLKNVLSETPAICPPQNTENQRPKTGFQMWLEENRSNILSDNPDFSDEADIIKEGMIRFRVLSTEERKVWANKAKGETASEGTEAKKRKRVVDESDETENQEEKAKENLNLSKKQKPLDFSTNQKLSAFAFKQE
Chain of UniProt Q9UNX4 (Q9UNX4 whole entry, looked up): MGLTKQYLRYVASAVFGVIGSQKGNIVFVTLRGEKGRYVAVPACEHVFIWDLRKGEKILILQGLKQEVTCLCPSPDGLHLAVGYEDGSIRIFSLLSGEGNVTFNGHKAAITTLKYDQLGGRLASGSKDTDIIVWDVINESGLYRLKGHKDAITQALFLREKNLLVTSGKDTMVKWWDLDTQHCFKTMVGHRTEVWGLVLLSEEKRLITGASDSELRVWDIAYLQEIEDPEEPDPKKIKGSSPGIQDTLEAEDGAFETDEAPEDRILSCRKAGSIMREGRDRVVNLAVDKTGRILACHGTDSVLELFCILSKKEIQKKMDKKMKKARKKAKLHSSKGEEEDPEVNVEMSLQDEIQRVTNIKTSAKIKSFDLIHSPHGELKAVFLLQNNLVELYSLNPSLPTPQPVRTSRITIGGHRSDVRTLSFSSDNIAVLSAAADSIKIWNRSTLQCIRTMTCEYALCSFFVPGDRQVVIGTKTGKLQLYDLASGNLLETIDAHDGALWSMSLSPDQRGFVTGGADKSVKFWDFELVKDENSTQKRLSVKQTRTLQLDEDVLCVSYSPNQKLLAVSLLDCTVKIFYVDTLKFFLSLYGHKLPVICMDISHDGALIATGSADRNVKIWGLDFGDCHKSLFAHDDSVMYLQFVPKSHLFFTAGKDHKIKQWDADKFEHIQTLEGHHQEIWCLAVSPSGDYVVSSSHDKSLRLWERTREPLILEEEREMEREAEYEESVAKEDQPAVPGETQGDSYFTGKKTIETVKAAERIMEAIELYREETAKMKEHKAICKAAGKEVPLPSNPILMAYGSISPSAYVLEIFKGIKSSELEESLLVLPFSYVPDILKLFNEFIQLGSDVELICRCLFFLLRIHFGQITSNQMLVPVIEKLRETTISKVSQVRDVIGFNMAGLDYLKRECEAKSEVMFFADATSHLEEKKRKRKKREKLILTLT
Chain of UniProt Q9NNW5 (Q9NNW5 whole entry, looked up): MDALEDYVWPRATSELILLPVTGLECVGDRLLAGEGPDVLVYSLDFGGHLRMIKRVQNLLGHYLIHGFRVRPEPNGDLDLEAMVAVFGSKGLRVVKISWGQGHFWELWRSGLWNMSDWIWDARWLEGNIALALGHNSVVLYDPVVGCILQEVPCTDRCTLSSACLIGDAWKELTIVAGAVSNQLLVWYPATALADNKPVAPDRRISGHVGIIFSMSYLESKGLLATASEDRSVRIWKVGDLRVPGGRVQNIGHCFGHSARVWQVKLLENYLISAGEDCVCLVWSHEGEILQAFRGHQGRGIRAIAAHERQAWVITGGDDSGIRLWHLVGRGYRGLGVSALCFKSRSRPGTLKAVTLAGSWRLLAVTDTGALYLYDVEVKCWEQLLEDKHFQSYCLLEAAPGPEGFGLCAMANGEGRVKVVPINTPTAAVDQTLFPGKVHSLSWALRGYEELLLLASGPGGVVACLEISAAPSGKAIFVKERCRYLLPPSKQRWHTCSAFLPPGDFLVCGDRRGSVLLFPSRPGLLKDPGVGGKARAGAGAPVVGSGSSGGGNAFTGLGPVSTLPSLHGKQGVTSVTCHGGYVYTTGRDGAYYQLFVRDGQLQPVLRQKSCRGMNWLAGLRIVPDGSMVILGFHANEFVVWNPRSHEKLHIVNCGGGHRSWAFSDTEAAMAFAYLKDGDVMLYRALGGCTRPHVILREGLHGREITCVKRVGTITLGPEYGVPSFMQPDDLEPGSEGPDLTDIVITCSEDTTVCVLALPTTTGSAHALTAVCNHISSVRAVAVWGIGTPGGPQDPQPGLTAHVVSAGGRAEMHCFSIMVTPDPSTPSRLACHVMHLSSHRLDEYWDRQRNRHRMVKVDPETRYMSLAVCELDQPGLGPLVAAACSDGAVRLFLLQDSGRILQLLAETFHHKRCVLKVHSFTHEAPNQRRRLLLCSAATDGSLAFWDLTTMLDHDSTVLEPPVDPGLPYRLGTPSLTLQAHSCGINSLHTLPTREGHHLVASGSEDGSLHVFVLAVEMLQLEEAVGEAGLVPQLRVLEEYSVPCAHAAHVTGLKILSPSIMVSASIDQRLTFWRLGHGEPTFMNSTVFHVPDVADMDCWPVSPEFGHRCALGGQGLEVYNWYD
Chain of UniProt Q8NBI6 (Q8NBI6 whole entry, looked up): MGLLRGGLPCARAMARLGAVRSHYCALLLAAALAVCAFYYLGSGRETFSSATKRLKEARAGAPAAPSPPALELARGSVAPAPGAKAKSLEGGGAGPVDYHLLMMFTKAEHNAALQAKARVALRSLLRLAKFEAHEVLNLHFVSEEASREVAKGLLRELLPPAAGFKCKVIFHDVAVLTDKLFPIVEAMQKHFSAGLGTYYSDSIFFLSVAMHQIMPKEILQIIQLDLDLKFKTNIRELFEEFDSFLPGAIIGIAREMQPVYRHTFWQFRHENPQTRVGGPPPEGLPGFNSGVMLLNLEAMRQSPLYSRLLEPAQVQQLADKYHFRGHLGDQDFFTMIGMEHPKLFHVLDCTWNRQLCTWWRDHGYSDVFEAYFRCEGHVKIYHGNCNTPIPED
Chain of UniProt P61981 (P61981 whole entry, looked up): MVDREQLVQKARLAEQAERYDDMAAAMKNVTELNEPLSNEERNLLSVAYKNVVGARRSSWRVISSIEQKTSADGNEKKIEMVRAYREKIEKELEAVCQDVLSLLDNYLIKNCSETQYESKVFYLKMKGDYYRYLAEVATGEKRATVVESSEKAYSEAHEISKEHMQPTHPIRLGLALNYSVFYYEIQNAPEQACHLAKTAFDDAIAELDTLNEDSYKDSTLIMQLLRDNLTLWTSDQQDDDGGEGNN

First: WDFY4_Q6ZS81_88_AWEHSVGIICFPSLQR (UniProt Q6ZS81)
Second: YARS2_Q9Y2Z4_413_EAPFSEFFLDPGTSVLDTCRK (UniProt Q9Y2Z4)
Chain of UniProt Q9Y2Z4 (Q9Y2Z4 whole entry, looked up): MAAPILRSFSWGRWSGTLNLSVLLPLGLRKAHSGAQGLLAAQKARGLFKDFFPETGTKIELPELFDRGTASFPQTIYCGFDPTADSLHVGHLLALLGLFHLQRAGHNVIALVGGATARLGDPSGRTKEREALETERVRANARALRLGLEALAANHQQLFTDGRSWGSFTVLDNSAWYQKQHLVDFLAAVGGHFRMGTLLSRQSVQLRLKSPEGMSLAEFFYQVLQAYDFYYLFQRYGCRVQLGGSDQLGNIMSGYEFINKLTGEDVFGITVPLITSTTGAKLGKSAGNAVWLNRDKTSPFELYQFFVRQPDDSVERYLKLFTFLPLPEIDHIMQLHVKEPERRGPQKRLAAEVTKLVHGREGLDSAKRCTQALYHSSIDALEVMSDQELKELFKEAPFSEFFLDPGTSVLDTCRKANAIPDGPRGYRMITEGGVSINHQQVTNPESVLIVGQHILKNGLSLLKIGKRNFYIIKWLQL
The “probe-labelled cysteine peptide fold change” value of the first is lower: -0.23 for the first, -0.161 for the second.

Going from “ZNF787_Q6DD87_350_IHAVGAPSVCSSCGQSYYR (UniProt Q6DD87)” to “ZMYND11_Q15326_126_CLSDEFR (UniProt Q15326)”, the “probe-labelled cysteine peptide fold change” value rises from -0.238 to -0.00978.

Going from “ZNF76_P36508_342_HHVVHTHCK (UniProt P36508)” to “WDFY4_Q6ZS81_2352_EAEGEPDEVGVDCTQLTFFPALHESLHSEDFLELCR (UniProt Q6ZS81)”, the “probe-labelled cysteine peptide fold change” value falls from -0.115 to -0.125.

Compared with “WDR3_Q9UNX4_183_WWDLDTQHCFK (UniProt Q9UNX4)”, “WDR6_Q9NNW5_830_LACHVMHLSSHR (UniProt Q9NNW5)” is higher in “probe-labelled cysteine peptide fold change” value: 0.0656 for the first, 0.144 for the second.

Compared with “ZNF512_Q96ME7_540_NNEELVVSASCK (UniProt Q96ME7)”, “ZC3H12A_Q5D1E8_374_RPSPSSQSSSLLTESEQCSLDGK (UniProt Q5D1E8)” is lower in “probe-labelled cysteine peptide fold change” value: 0.0455 for the first, -0.349 for the second.

First: WDR43_Q15061_291_LAVVCR (UniProt Q15061)
Second: WDR55_Q9H6Y2_5_TCEERPAEDGSDEEDPDSMEAPTR (UniProt Q9H6Y2)
The “probe-labelled cysteine peptide fold change” value of the first is higher: 0.0146 for the first, -0.668 for the second.

Compared with “WDHD1_O75717_285_GYAICGLAWHPTCGR (UniProt O75717)”, “XXYLT1_Q8NBI6_386_IYHGNCNTPIPED (UniProt Q8NBI6)” is higher in “probe-labelled cysteine peptide fold change” value: -0.0417 for the first, -0.00561 for the second.

Compared with “YWHAZ_P63104_94_DICNDVLSLLEK (UniProt P63104)”, “ZNF217_O75362_641_SAVETQANNLICR (UniProt O75362)” is lower in “probe-labelled cysteine peptide fold change” value: 0.233 for the first, -0.181 for the second.

Going from “YY1AP1_Q9H869_689_AHMNVDIACAVADGENAFQGLEPK (UniProt Q9H869)” to “ZNF638_Q14966_688_EQSLHYGSVLLITELPEDGCTEEDVR (UniProt Q14966)”, the “probe-labelled cysteine peptide fold change” value rises from -0.0161 to 0.0192.

First: ZW10_O43264_650_LGIVWQDVLPVNIYCK (UniProt O43264)
Second: ZNF579_Q8NAF0_77_LSHSGLRPHACPLCPK (UniProt Q8NAF0)
Chain of UniProt Q8NAF0 (Q8NAF0 whole entry, looked up): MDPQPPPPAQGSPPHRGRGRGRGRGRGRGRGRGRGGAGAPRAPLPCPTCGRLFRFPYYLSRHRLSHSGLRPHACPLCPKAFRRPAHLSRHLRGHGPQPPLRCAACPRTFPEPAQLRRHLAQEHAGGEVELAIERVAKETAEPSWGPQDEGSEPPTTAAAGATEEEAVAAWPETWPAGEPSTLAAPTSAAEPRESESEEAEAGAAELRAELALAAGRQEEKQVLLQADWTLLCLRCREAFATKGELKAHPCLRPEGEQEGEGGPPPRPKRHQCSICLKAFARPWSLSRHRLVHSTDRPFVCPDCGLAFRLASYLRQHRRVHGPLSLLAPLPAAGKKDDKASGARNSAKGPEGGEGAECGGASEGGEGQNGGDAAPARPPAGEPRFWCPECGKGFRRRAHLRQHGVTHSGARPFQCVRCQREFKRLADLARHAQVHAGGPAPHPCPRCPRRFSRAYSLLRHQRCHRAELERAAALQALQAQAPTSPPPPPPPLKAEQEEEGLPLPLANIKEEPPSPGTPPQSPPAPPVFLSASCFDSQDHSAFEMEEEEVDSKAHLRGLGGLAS
The “probe-labelled cysteine peptide fold change” value of the first is higher: 0.139 for the first, 0.112 for the second.

Going from “WDR82_Q6UXN9_195_TCEWTGLK (UniProt Q6UXN9)” to “ZNF76_P36508_292_THTGERPYTCPEPHCGR (UniProt P36508)”, the “probe-labelled cysteine peptide fold change” value rises from -0.0459 to 0.0197.

Going from “YWHAG_P61981_194_LGLALNYSVFYYEIQNAPEQACHLAK (UniProt P61981)” to “WASHC5_Q12768_385_WLMLHTADSACDPNNKR (UniProt Q12768)”, the “probe-labelled cysteine peptide fold change” value falls from 0.0292 to -2.11.

Compared with “ZNF280C_Q8ND82_388_ICELSFETEHILLQHMK (UniProt Q8ND82)”, “XPO4_Q9C0E2_492_IAAEHCIPLLTSLLEER (UniProt Q9C0E2)” is higher in “probe-labelled cysteine peptide fold change” value: 0.00547 for the first, 0.012 for the second.

First: ZFAND2A_Q8N6M9_84_GQIPDVVVGDHIDRDCDSHPGK (UniProt Q8N6M9)
Chain of UniProt Q8N6M9 (Q8N6M9 whole entry): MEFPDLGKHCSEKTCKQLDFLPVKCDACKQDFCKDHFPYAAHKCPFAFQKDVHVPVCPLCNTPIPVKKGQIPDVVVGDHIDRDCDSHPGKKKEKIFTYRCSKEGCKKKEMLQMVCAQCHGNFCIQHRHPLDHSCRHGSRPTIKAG
Second: XPO1_O14980_528_DLLGLCEQKR (UniProt O14980)
The “probe-labelled cysteine peptide fold change” value of the first is higher: 1.7 for the first, -0.248 for the second.

Going from “ZNF512B_Q96KM6_6_TDPFCVGGR (UniProt Q96KM6)” to “WRN_Q14191_1367_HGPDSGLQPSCDVNK (UniProt Q14191)”, the “probe-labelled cysteine peptide fold change” value falls from -0.0569 to -0.126.

“YTHDC2_Q9H6S0_788_LLAPVNCPIADFLMK (UniProt Q9H6S0)” was tested, and the “probe-labelled cysteine peptide fold change” value was -0.0326.

same assay, conditions: 50 µM; THP-1; incubation time: 4 h

Going from “WDFY4_Q6ZS81_88_AWEHSVGIICFPSLQR (UniProt Q6ZS81)” to “YARS2_Q9Y2Z4_413_EAPFSEFFLDPGTSVLDTCRK (UniProt Q9Y2Z4)”, the “probe-labelled cysteine peptide fold change” value falls from 0.423 to -0.368.

First: ZNF787_Q6DD87_350_IHAVGAPSVCSSCGQSYYR (UniProt Q6DD87)
Second: ZMYND11_Q15326_126_CLSDEFR (UniProt Q15326)
The “probe-labelled cysteine peptide fold change” value of the first is lower: -0.311 for the first, 0.0128 for the second.

First: ZNF76_P36508_342_HHVVHTHCK (UniProt P36508)
Second: WDFY4_Q6ZS81_2352_EAEGEPDEVGVDCTQLTFFPALHESLHSEDFLELCR (UniProt Q6ZS81)
The “probe-labelled cysteine peptide fold change” value of the first is higher: -0.0476 for the first, -0.598 for the second.

Compared with “WDR3_Q9UNX4_183_WWDLDTQHCFK (UniProt Q9UNX4)”, “WDR6_Q9NNW5_830_LACHVMHLSSHR (UniProt Q9NNW5)” is lower in “probe-labelled cysteine peptide fold change” value: 0.271 for the first, 0.0864 for the second.

Going from “ZNF512_Q96ME7_540_NNEELVVSASCK (UniProt Q96ME7)” to “ZC3H12A_Q5D1E8_374_RPSPSSQSSSLLTESEQCSLDGK (UniProt Q5D1E8)”, the “probe-labelled cysteine peptide fold change” value falls from 0.0373 to -0.484.

Going from “WDR43_Q15061_291_LAVVCR (UniProt Q15061)” to “WDR55_Q9H6Y2_5_TCEERPAEDGSDEEDPDSMEAPTR (UniProt Q9H6Y2)”, the “probe-labelled cysteine peptide fold change” value falls from 0.0317 to -1.19.

Going from “WDHD1_O75717_285_GYAICGLAWHPTCGR (UniProt O75717)” to “XXYLT1_Q8NBI6_386_IYHGNCNTPIPED (UniProt Q8NBI6)”, the “probe-labelled cysteine peptide fold change” value rises from -0.0589 to -0.0309.

Compared with “YWHAZ_P63104_94_DICNDVLSLLEK (UniProt P63104)”, “ZNF217_O75362_641_SAVETQANNLICR (UniProt O75362)” is lower in “probe-labelled cysteine peptide fold change” value: 0.309 for the first, -0.0706 for the second.

Compared with “YY1AP1_Q9H869_689_AHMNVDIACAVADGENAFQGLEPK (UniProt Q9H869)”, “ZNF638_Q14966_688_EQSLHYGSVLLITELPEDGCTEEDVR (UniProt Q14966)” is lower in “probe-labelled cysteine peptide fold change” value: 0.141 for the first, 0.11 for the second.

Going from “ZW10_O43264_650_LGIVWQDVLPVNIYCK (UniProt O43264)” to “ZNF579_Q8NAF0_77_LSHSGLRPHACPLCPK (UniProt Q8NAF0)”, the “probe-labelled cysteine peptide fold change” value falls from 0.206 to -0.0195.

First: WDR82_Q6UXN9_195_TCEWTGLK (UniProt Q6UXN9)
Second: ZNF76_P36508_292_THTGERPYTCPEPHCGR (UniProt P36508)
The “probe-labelled cysteine peptide fold change” value of the first is higher: 0.418 for the first, -0.0549 for the second.

Compared with “YWHAG_P61981_194_LGLALNYSVFYYEIQNAPEQACHLAK (UniProt P61981)”, “WASHC5_Q12768_385_WLMLHTADSACDPNNKR (UniProt Q12768)” is lower in “probe-labelled cysteine peptide fold change” value: 0.41 for the first, -2.63 for the second.

First: ZNF280C_Q8ND82_388_ICELSFETEHILLQHMK (UniProt Q8ND82)
Second: XPO4_Q9C0E2_492_IAAEHCIPLLTSLLEER (UniProt Q9C0E2)
The “probe-labelled cysteine peptide fold change” value of the first is lower: 0.0405 for the first, 0.2 for the second.

Going from “ZFAND2A_Q8N6M9_84_GQIPDVVVGDHIDRDCDSHPGK (UniProt Q8N6M9)” to “XPO1_O14980_528_DLLGLCEQKR (UniProt O14980)”, the “probe-labelled cysteine peptide fold change” value falls from 3.88 to -1.11.

First: ZNF512B_Q96KM6_6_TDPFCVGGR (UniProt Q96KM6)
Second: WRN_Q14191_1367_HGPDSGLQPSCDVNK (UniProt Q14191)
The “probe-labelled cysteine peptide fold change” value of the first is higher: 0.0733 for the first, -0.11 for the second.

“YTHDC2_Q9H6S0_788_LLAPVNCPIADFLMK (UniProt Q9H6S0)” was tested, and the “probe-labelled cysteine peptide fold change” value was -0.072.
